The values that follow come from PubChem BioAssay AID1465 (SRMLSC, 2008).

The campaign covered roughly 220,000 compounds. About 160 (0.073%) were called active.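 The calls were made as follows: active = fold induction of absorbance versus untreated yeast above a set limit, then at least 30% activation at any dose in follow-up; inconclusive = repeats straddling the limit, or above it without dose testing; inactive = fold induction below the set limit.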 The list is a sample of the results. Entries with a potency or affinity are not part of this list.

A short description of this assay: enhancers of respiration in Yfh1-depleted yeast, dose response, Friedreich's ataxia, plus single-dose screen (AID 1465). The following applies: S. cerevisiae Yfh1-off respiration, WST-1 reduction, 72 h; at 50 µM; stronger effect = higher value. Background: Tetrazolium dyes change colour on reduction, which living cells bring about.
As a reminder, the fold induction is the signal under treatment as a multiple of the control signal. As for `Cc1cc(C)nc(SCc2ccc(C(=O)N/N=C/c3ccccn3)cc2)n1`, the fold induction was 1.01 (inactive).
With `CCSc1nc(=O)n(-c2ccccc2)c(C)c1C(C)=O`, the fold induction is 1.05 (inactive).
Under `CC(C)C(=O)Nc1cccc(NC(=O)c2cccc([N+](=O)[O-])c2)c1` stands 0.95 (inactive).
Under `Cc1cc(C)n(CC(=O)Nc2ccccc2)n1` stands 1.01 (inactive); under `COc1cc(CNC(C)C)c(Br)cc1OC1CCCC1`, 1.02 (inactive).
As for `Cc1sc2nc(SC3CCOC3=O)n(Cc3ccccc3)c(=O)c2c1C` (centres undefined), the figure is 0.94 (inactive).
For the compound `CC(C)OCCCNC(=O)CCC(=O)NNc1nc2ccccc2c2nc(-c3ccccc3)nn12`, the fold induction is 0.97 (inactive).
As for `O=C1C(Cl)=C(Nc2ccc(O)cc2)C(=O)c2ccccc21`, the figure is 1.23 (inactive).
As for `Cc1ccc(NC2=C(Cl)C(=O)c3ccccc3C2=O)cc1`, the figure is 1.27 (inactive); as for `Cc1sc2ncn(CC(=O)Nc3ccccc3F)c(=O)c2c1-c1ccccc1`, 0.95 (inactive); as for `O=C(NCC(c1ccco1)N1CCCCC1)c1ccc2c(c1)S(=O)(=O)c1ccccc1C2=O` (centres undefined), 0.99 (inactive).
As for `Cc1cc(C)nc(SCC(=O)c2cc3ccccc3oc2=O)n1`, the figure is 1.02 (inactive).
As to `CCCC(=O)c1cc2ccccc2oc1=O`, the fold induction is 1.11 (inactive).
As to `CCCCCC(=O)NC(=S)NNC(=O)CC`, the fold induction was 0.75 (inactive).
Under `CCCCC(=O)NC(=S)NNC(=O)CC#N` stands 0.83 (inactive); under `CCCNC(=O)C1(CC2CC(c3ccccc3)=NO2)CCN(C(=O)CCCCCBr)CC1` (centres undefined), 1.03 (inactive); under `O=C(NC(c1ccccc1)c1cc(Cl)c2cccnc2c1O)c1cccnc1` (centres undefined), 0.87 (inactive).
As for `CCC(=O)NC(c1ccccc1OC)c1ccc2cccnc2c1O` (centres undefined), the figure is 0.67 (inactive); as for `CCCC(=O)NC(c1cccs1)c1cc(Cl)c2cccnc2c1O` (centres undefined), 1.06 (inactive).
As for `O=C(NC(c1ccc(Cl)cc1)c1cc(Cl)c2cccnc2c1O)c1cccnc1` (centres undefined), the figure is 1.09 (inactive); as for `CCCC(=O)NC(c1ccccc1OC)c1ccc2cccnc2c1O` (centres undefined), 1.03 (inactive).
Consider `CCCCC(=O)NC(c1ccco1)c1cc(Cl)c2cccnc2c1O` (centres undefined), for which the fold induction was 0.91 (inactive).
As for `O=C(O)COc1ccccc1C(Nc1ccccn1)c1cc(Cl)c2cccnc2c1O` (centres undefined), the figure is 1.19 (inactive); as for `CCC(=O)NC(c1ccco1)c1cc(Cl)c2cccnc2c1O` (centres undefined), 1.13 (inactive); as for `O=C(Cn1c(COc2ccccc2)nc2ccccc21)Nc1cc(Cl)cc(Cl)c1`, 0.92 (inactive).
With `CO/N=C/c1ccc(N2CCN(C(=O)c3ccc(F)cc3)CC2)c([N+](=O)[O-])c1`, the fold induction is 0.84 (inactive).
Consider `CC(=O)Nc1ccc(CN2CCCC(C(=O)c3ccc(C(F)(F)F)cc3)C2)cc1` (centres undefined), for which the fold induction is 0.88 (inactive).
As for `Cc1cc2ccccc2n2c(SCC(=O)NCC3CCCO3)nnc12` (centres undefined), the figure is 0.94 (inactive); as for `Cc1nc(SC(C)C(=O)Nc2cccc(C(F)(F)F)c2)c2c(C)c(C(=O)O)sc2n1` (centres undefined), 1.09 (inactive); as for `COCCNC(=O)c1cnn2c(C(F)F)cc(-c3ccccc3)nc12`, 1.17 (inactive).
Regarding `COC(=O)c1ccc(C(=O)OC)c(=O)[nH]1`, the fold induction is 1.03 (inactive).
As for `COC(=O)c1ccc(N)cc1O`, the fold induction was 1.05 (inactive).
As for `COc1ccc(N2CCN(C(=O)c3ccc(C(C)(C)C)cc3)CC2)cc1`, the figure is 0.96 (inactive).
For the compound `CC(=O)Nc1nc2cc3c(cc2s1)OCO3`, the fold induction is 0.99 (inactive).
Turning to `COc1ccc(CCNC(=O)COC(=O)Cc2ccc(OC)cc2)cc1`, the fold induction is 0.8 (inactive).
Under `CCOC(=O)c1c(C)oc2c1c(CN1CCN(C(=O)OCC)CC1)c(O)c1ccccc12` stands 1.19 (inactive); under `CCOC(=O)c1c(C)oc2c1c(C=NCCO)c(O)c1ccccc12`, 1.38 (inactive).
Under `CC(Oc1cccc2c1OC(C)(C)C2)C(=O)O` (centres undefined) stands 1.05 (inactive); under `CC(C)c1nnc(SCC(=O)N2CCc3ccccc32)n1C`, 0.98 (inactive).
As for `O=C1c2ccccc2NC(c2ccc(-c3cccc([N+](=O)[O-])c3)o2)N1O` (centres undefined), the figure is 0.9 (inactive); as for `O=C1c2ccccc2NC(c2ccc(-c3ccc(Br)cc3)o2)N1O` (centres undefined), 0.77 (inactive).
Regarding `O=c1oc2ccccc2cc1C1=Nn2c(nnc2-c2cccnc2)SC1`, the fold induction was 1.06 (inactive).
As for `Cc1c(/C=N/NC(=O)c2cccnc2)c2ccccc2n1Cc1ccccc1`, the figure is 1.01 (inactive); as for `COc1ccc(Cn2c(O)c(C=Nc3ccc(OC)cc3)c3ccccc3c2=O)cc1`, 1.13 (inactive); as for `O=C(N/N=C/c1c(O)n(-c2ccccc2Cl)c(=O)c2ccccc12)c1cccnc1`, 1.49 (inactive).
Turning to `COc1ccc(Cn2c(O)c(C=Nc3ccccc3)c3ccccc3c2=O)cc1`, the fold induction was 1.05 (inactive).
As for `CC1CCC(NC(=S)NCCN(C)C)CC1` (centres undefined), the figure is 1 (inactive); as for `O=C1C2CCCN2C(c2ccc(Br)cc2)N1c1ccc(F)cc1` (centres undefined), 0.86 (inactive).
Under `CCOC(=O)/C(C(N)=NCC(C)C)=C(/O)c1ccccc1` stands 0.925 (inactive); under `O=C(CSc1nc(-c2ccc(F)cc2)cc(C(F)(F)F)n1)Nc1ccc2c(c1)OCO2`, 0.96 (inactive).
As for `O=C(OCCOc1ccccc1)c1n[nH]c2ccccc12`, the figure is 0.95 (inactive); as for `COC(=O)[C@H](C)NC(=O)Nc1ccc(OC)cc1OC`, 1.1 (inactive); as for `Cc1noc(C)c1CSc1ccc(Br)cc1`, 0.89 (inactive).
Consider `COc1ccc(C(=O)NCC(=O)N/N=C/C=C/c2ccccc2)cc1OC`, for which the fold induction is 0.96 (inactive).
Under `CCCCCCN1C=CC(=C/C=C(\C#N)C(=O)OCC)C=C1` stands 1.18 (inactive).
As for `CCOC(=O)/C(C#N)=C/C=C1\C=Cc2ccccc2N1CC`, the figure is 1 (inactive); as for `CCCCNC(=S)N1CCN(c2ccc(C(C)=O)cc2)CC1`, 0.96 (inactive); as for `COc1cccc(NC(=O)NCCC2=CCCCC2)c1`, 0.86 (inactive).
Under `Cc1ccccc1C(=O)NNC(=O)C(C)N1C(=O)c2ccccc2C1=O` (centres undefined) stands 1.01 (inactive).
For the compound `NC(=S)n1[nH]c(-c2ccc([N+](=O)[O-])cc2)c(N=Nc2ccc(Cl)cc2)c1=O`, the fold induction was 1.58 (inactive).
Under `NC(=S)n1[nH]c(-c2ccc([N+](=O)[O-])cc2)c(N=Nc2cccc(Cl)c2)c1=O` stands 1.01 (inactive).
As for `Cc1ccc(-n2c(SCC(=O)Nc3cc(C)on3)nc3c(c2=O)SC(C)C3)cc1` (centres undefined), the figure is 1.05 (inactive); as for `CC(C)C(c1nnnn1CCc1ccccc1)N1CCOCC1` (centres undefined), 1.03 (inactive); as for `COc1cccc2c1C(=O)C=C(C)C2=O`, 1.23 (inactive).
With `CC(C)(C=O)C1=CC(=O)c2ccccc2C1=O`, the fold induction was 1.3 (inactive).
As to `Cc1ccc(N2CCN(C(=O)c3cccc([N+](=O)[O-])c3)CC2)cc1Cl`, the fold induction is 0.82 (inactive).
With `O=C(CSc1ccccc1)Nc1ccc(C(=O)Nc2ccc(O)cc2)cc1`, the fold induction was 1.06 (inactive).
Under `O=C(Cn1cnc2cc([N+](=O)[O-])ccc2c1=O)Nc1ccc2c(c1)OCO2` stands 0.88 (inactive); under `COc1ccc(NC(=S)NNC(=O)COc2ccc(Cl)cc2Cl)cc1`, 0.84 (inactive); under `Cc1cccc(NC(=S)NNC(=O)COc2ccc(Cl)cc2Cl)c1`, 1.14 (inactive).
Under `O=C(NCc1ccc(Cl)cc1)C1CCC(CNc2c(N3CCOCC3)c(=O)c2=O)CC1` (centres undefined) stands 1.07 (inactive); under `COc1cc([N+](=O)[O-])cc(/C=N/NC(=O)c2cc(C)nc3ccccc23)c1O`, 1.4 (inactive).
As for `O=C(N/N=C/c1cc([N+](=O)[O-])ccc1O)c1cc(-c2ccccc2)nc2ccccc12`, the figure is 1.16 (inactive); as for `Cc1ccccc1-c1nc(CN2CCSCC2)c(C)o1`, 1.04 (inactive).
